Bioassay records from PubChem.
A selection: hits, their analogues and other compounds. The true share with any hit is near 6.5%.
HCMV inh: qHTS Assay for inhibitors of the human cytomegalovirus (HCMV); AID 1259415, 2018; activity change, negative = inhibition, % at 57.5 µM; actives 4.5% (n = 410,000); HFF cells, HCMV-luciferase reporter, 72 h; hits give low values; in the data active = activity change below about -60%; inconclusive = no clear call, values can overlap the other calls; inactive = above about -39%
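After 16 h attachment at 37C, HFF cells received test compound and HCMV-luciferase (1 PFU/cell); reporter luminescence read 72 h later, data normalized against buffer-only and known inhibitor Salinomycin.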
Marburg entry inh: qHTS for inhibitors of binding or entry into cells for Marburg Virus | Marburg virus pseudotyped entry inhibition, cell reporter | Potency, µM (titrated, usually from 37.8 µM), for the others: at the highest dose activity change, negative = inhibition, hits mostly inhibitors | actives 1.8% (n = 300,000); calls by dose curve; tested in HEK293 cells; also: potency is read from the fitted curve at half-maximal effect
LASV entry inh: qHTS for Inhibitors of binding or entry into cells for Lassa Virus | Lassa virus pseudotype entry inhibition, cell reporter | Potency, µM (top dose mostly 37.9 µM), for the others: at the top dose activity change, negative = inhibition, actives largely listed as inhibitors | actives 1.2% (n = 300,000) | AID 540256, 2011; calls by dose curve; tested in HEK293 cells; also: potency is read from the fitted curve at half-maximal effect; nearly all actives have a fitted effect of over 50% in size
Vaccinia mCherry: qHTS for Stage-Specific Inhibitors of Vaccinia Orthopoxvirus: mCherry Reporter Primary qHTS; actives 0.63% (n = 310,000); Potency, µM (highest dose often 36.5 µM), for the others: at the highest dose activity change, negative = inhibition, most hits filed as inhibitors; Vaccinia virus mCherry reporter infection, fluorescence; calls by dose curve; tested in A549 cells; also: potency is read from the fitted curve at half-maximal effect; nearly all actives have a fitted effect of over 35% in size
VACV Venus inh: qHTS for Stage-Specific Inhibitors of Vaccinia Orthopoxvirus: Venus Reporter Primary qHTS. Vaccinia virus Venus reporter expression, fluorescence. Potency, µM (top dose mostly 36.5 µM), for inactives: at the top dose activity change, negative = inhibition, hits mostly inhibitors. AID 720580, 2013. actives 0.46% (n = 330,000); calls by dose curve; tested in A549 cells; also: potency is read from the fitted curve at half-maximal effect; nearly all actives have a fitted effect of over 30% in size
FMDV antiviral: High Throughput Screening for Foot and Mouth Disease Virus Antivirals; actives 1.2% (n = 410,000); FMDV antiviral cell-based qHTS; Potency, µM (doses to about 57.9 µM), inactives show top-dose activity change, negative = inhibition, most hits filed as inhibitors; calls by dose curve; tested in HEK293T cells; also: read-out not given here; potency is read from the fitted curve at half-maximal effect; nearly all actives have a fitted effect of over 45% in size
Active calls of the source: *; i = inactive; ? = inconclusive; . = not tested or not shown; + = active, no number; ! = a repeat was not active; [ ] = another dose, or the depositor's remark. % is scaled to controls: 0 for no effect and ±100 for the full control effect.

SMILES	HCMV inh	Marburg entry inh	LASV entry inh	Vaccinia mCherry	VACV Venus inh	FMDV antiviral
CC1=Nc2cc(C(=O)NCCCOC(C)C)ccc2Sc2ccccc21	+	?	?	-3%	-24%	8%
Cc1cc(SCC(=O)c2ccc(O)c(O)c2)nc2ccccc12	-70*	?	-4%	-23%	-17%	-19%
CC(C)Sc1nc2ccc(Br)cc2[nH]1	-102*	?	7%[46.1 µM]	-1%	-3%	29%
N#CC(C(=O)C1=C(Cl)CCCC1)=C1SCCCS1	.	3%	.	.	.	.
O=S(=O)(Nc1ccc2nc(-c3cccc(Cl)c3)nn2c1)c1ccco1	28	.	.	.	.	.
O=C(Nc1nc2c(F)cc(F)cc2s1)c1ccc(S(=O)(=O)N2CCc3ccccc32)cc1	-99*	.	?	?	?	-27%
COc1oc(=O)c2cc(N)ccc2c1Cl	.	.	.	.	.	0%
CCc1ccc(NC(=O)CSc2nc3c(sc4ccccc43)c(=O)n2CCN(CC)CC)cc1	-60*	.	28%[46.1 µM]	?	-18%	-30%
Cc1ccc(S(=O)(=O)Oc2ccc3c(c2)O/C(=C\c2cccnc2)C3=O)cc1	.	?	0%	.	.	-3%
CC1(C(=O)O)CCCN1C(=O)c1cc2ccccc2s1 (centres undefined)	-10	.	.	3%	-7%	4%
Cc1ccc(-c2c[n+](CC(=O)N3c4ccccc4Sc4ccccc43)c3n2CCC3)cc1	-87*	-12%	-19%	-7%	-26%	?
COc1cc(Nc2ncc3c(C)nc(-c4cccc(Oc5ccccc5)c4)n3n2)cc(OC)c1OC	.	.	3.1µM*	.	.	.
CC(=O)c1sc2c(c1C)c(=O)n(-c1ccc(Cl)cc1)c(=O)n2Cc1ccc(Cl)cc1	17	?	?	-14%	-5%	-28%
CC(C)N(Cc1nc(-c2ccccc2)no1)C(=O)c1ccc(Cl)cc1	-89*	.	.	i	-13%	-25%
CCn1c(COc2ccc(=O)n(-c3ccccc3)n2)nnc1SCc1ccccc1C	-65*	-20%	-16%	.	.	-20%
OC(COC(c1ccc(Cl)cc1)c1ccc(Cl)cc1)CN1CCCC1 (centres undefined)	28	?	?	.	.	-16%
COc1ccccc1-c1nn(CCC(=O)Nc2ccccc2)c2nc(C)cc(C)c12	5	-1%[46.1 µM]	-28%[46.1 µM]	-24%	-17%	0%
Cc1ccn2c(Nc3ccc4c(c3)OCO4)c(-c3ccccn3)nc2c1	-98*	?	?	-11%	12%	?
CC(C)CCNC(=O)C(C)N(Cc1ccc(F)cc1)C(=O)c1ccc(CN2CCOCC2)o1 (centres undefined)	9	-18%[46.1 µM]	24%	6%	-6%	-6%
Cc1nn(C)cc1CNc1nc(C)c(-c2ccn(CC3COc4ccccc4O3)n2)s1 (centres undefined)	.	.	.	-9%	-10%	?
Cc1ccc(NC(=O)C2CCCN2S(=O)(=O)c2cccc3nsnc23)c(Br)c1 (centres undefined)	-15	0%[46.1 µM]	-6%[46.1 µM]	-10%	4%	-17%
Cc1ccc(N2C(N)=C(C#N)C(c3ccsc3)C3=C2CC(C)(C)CC3=O)cc1 (centres undefined)	-101*	?	?	-23%[1.46 µM]	-23%	-26%
O=C(NCCc1cccs1)c1ccc(Cn2c(SCc3cccc(F)c3)nc3cccnc32)cc1	-5	?	.	-11%	-19%	-16%
COc1cccc(/C=N/NC(=O)CNC(=O)/C=C\c2ccccc2)c1O	-21	.	.	.	.	31%
O=C(CCl)Nc1cccc(-c2cnc3ccccc3n2)c1	-98*	?	?	11µM*	?	25µM*
SMILES	HCMV inh	Marburg entry inh	LASV entry inh	Vaccinia mCherry	VACV Venus inh	FMDV antiviral
C=C1CCC[C@]2(C)C[C@H]3OC(=O)C(CNCCN(CC)CC)[C@H]3CC12 (some centres undefined)	-21	?	?	4µM*	3.2µM*	-14%
COc1ccccc1C(=O)Nc1c(C(=O)Nc2ccccc2F)oc2ccccc12	-25	?	-21%[46.1 µM]	-17%	-15%	-4%
COc1ccc(-c2nnc(SCC(=O)Oc3cc(C)ccc3C)o2)cc1	-4	-21%[46.1 µM]	12%[46.1 µM]	i	-18%	-23%
O=C(Nc1nc(-c2ccc(F)cc2)cs1)c1ccc(N2C(=O)CCC2=O)cc1	-10	?	-14%	i	-29%	?
CC(C)(C)C(=O)Nc1nc2cc3c(cc2s1)OCO3	-73*	.	.	.	.	0%
O=C(Cn1nnnc1-c1ccccc1F)Nc1ccc(F)c(F)c1	-29	-15%[46.1 µM]	0%[46.1 µM]	-9%	-10%	15%
COc1ccc2[nH]c(C(O)C(O)c3nc4c(OC)c(OC)ccc4[nH]3)nc2c1OC (centres undefined)	.	.	.	-4%	-20%	.
CC(=O)Nc1ccccc1-c1nc(CNC(=O)c2cccc(-n3cccn3)c2)c(C)o1	.	.	.	-10%	-5%	?
O=C(CC(=O)Nc1ccccc1[N+](=O)[O-])Nc1ccccc1[N+](=O)[O-]	-65*	?	-37%[46.1 µM]	-16%	-19%	-14%
NCC12CC3CC(C1)CC(c1ccc(Br)cc1)(C3)C2	-1	.	.	?	22µM*	?
Cn1c(=O)c2c(nc(Oc3ccccc3Cl)n2C)n(C)c1=O	-79*	16%[46.1 µM]	19%[46.1 µM]	-1%	-6%	?
Cc1cc(C)c2cc(C#N)c(SCC(=O)Nc3cc(C)on3)nc2c1	-61*	20%[46.1 µM]	.	0%	-2%	8%
O=C(CSc1n[nH]c(=O)[nH]c1=O)c1cccc([N+](=O)[O-])c1	?	.	.	.	.	-9%
CCOc1ccc(OCC(=O)NCCS(=O)(=O)N2CCN(c3ccccc3F)CC2)cc1	-15	.	-29%[46.1 µM]	-20%	-12%	-3%
O=C1N=C2CCCCC2=C1c1sc(N[S+](=O)([O-])C2CCCCC2)nc1O	.	16%[46.1 µM]	.	.	.	.
COc1cc(N/N=C(\C)c2ccc(O)c(C)c2)nc(-c2ccccc2)n1	-90*	?	?	?	-20%	2%
COc1ccc(COC(=O)NN=C2C[C@@H](O)[C@@H](O)[C@@H]3[C@H]4C(=O)N(Cc5ccccc5)C(=O)[C@@H]4CC[C@@H]23)cc1	.	-25%[14.2 µM]	4.4µM*	.	.	.
C(=C1C=c2ccccc2=C1)c1ccc(N=Nc2ccc(C=C3C=c4ccccc4=C3)cc2)cc1	.	.	.	0%	-13%	.
CC(C)(C)c1cc(C=C(C#N)C#N)cc(C(C)(C)C)c1O	-100*	2.1µM*	0.41µM*	1µM*!	?	4µM*!
COc1ccc2c(c1)c(C(=O)CN(C)C)c(C)n2C	.	.	.	1%	-9%	.
CN(C)CCN(Cc1ccco1)C(=O)c1oc2ccccc2c1NC(=O)c1ccccc1	-61*	.	-5%[46.1 µM]	-13%	-20%	-15%
C=CCNC(=S)/N=c1/ccccn1CCC	-107*	5%	.	.	.	-7%
